Growth data for 14 compounds are collected here from PubChem BioAssay (NCI).

About 83,000 compounds went through this panel and 20% of them were active in at least one assay; those are over-represented in the sample as a whole.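 In brief: 96-well plates, 48 h treatment, single concentration, percent growth endpoint.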 A number with no mark means an inactive call. Activity calls are given as the source filed them. How the source made its calls: active means growth percent below 10; inactive means the rest.

Experiment in all cases: NCI-60 one-dose screen, 48 h (100 = growth as untreated, 0 = no growth, -100 = all killed)
Common to all, as to conditions: 10 µM unless noted

The test system of experiment [1] is HCT-15 colon.
The subject of experiment [2] is HT29 colon.
Experiment [3] relates to SNB-75 CNS.
Experiment [4] deals with SNB-19 CNS.
Experiment [5] relates to U251 CNS.
Experiment [6] deals with PC-3 prostate.
The subject of experiment [7] is SK-MEL-5 melanoma.
Experiment [8] concerns UACC-62 melanoma.
In experiment [9] the test system is SK-MEL-28 melanoma.

For the compound `CC(C)(C)c1[nH]nc2c1C(c1cc3ccccc3[nH]c1=O)Nc1cc(C(=O)OCc3ccccc3)ccc1N2` (stereo unspecified), the growth is 55.3% in [1]; 62.1% in experiment [2]; 71.7% in experiment [3]; 61.7% in [4]; 51.6% in experiment [5]; 41.4% in experiment [6]. Besides, the growth is 39.3% in [7], 49.1% in experiment [8] and 77.2% in experiment [9].

Turning to `C=C(C)[C@@H]1CC[C@]2(C(=O)N3CCN(CC)CC3)CC[C@]3(C)[C@H](CC[C@@H]4[C@@](C)(CCC(=O)N5CCN(CC)CC5)[C@H](C(=C)C)CC[C@]43C)[C@@H]12`, the growth in experiment [1] is 9.11% (active); in [2], 17.3%; in [3], 69.2%; in experiment [4] it was 85.1%; in [5], 40.6%; in experiment [6], 32.5%. The growth in [7] was 45.5%; in experiment [8], 50.9%; in experiment [9], 55.8%.

As to `CC1(C)C(=O)CC[C@]2(C)[C@H]3C(=O)C=C4[C@@H]5C[C@@](C)(C(=O)NCCNCCN)CC[C@]5(C)CC[C@@]4(C)[C@]3(C)CC[C@@H]12`, the growth in experiment [1] is 99.4%; in experiment [2], 98%; in experiment [3], -29.7% (active); in experiment [4], 98.4%; in experiment [5], 88.3%; in experiment [6], 90.4%. The growth in experiment [7] is 96.8%; in experiment [8], 98.1%; in [9] it was 104%.

Regarding `Oc1ccccc1/C=N\NC(=S)Nc1ccc(F)cc1`, the growth is 21.8% in experiment [1]; 39.1% in experiment [2]; 43.1% in experiment [3]; 36% in experiment [4]; 27.7% in experiment [5]; 40% in experiment [6]. Further, the growth is 6.1% (active) in [7], 2.27% (active) in experiment [8] and 30.8% in experiment [9].

With `C#CCN=C[C@]12CC[C@@H](C(=C)C)[C@@H]1[C@H]1CC[C@@H]3[C@@]4(C)CCC(=O)C(C)(C)[C@@H]4CC[C@@]3(C)[C@]1(C)CC2`, the growth in experiment [1] was 53.2%; in [2], 55.7%; in [3] it was 120%; in experiment [4], 79%; in experiment [5] it was 62.1%; in experiment [6] it was 24.5%. In addition, the growth is 25.3% in experiment [7], 37.7% in experiment [8] and 81.6% in experiment [9].

Take `O=C1C(=O)N(CCCCn2cc(-c3ccccc3)nn2)c2ccccc21`: the growth in experiment [1] is 105%; in experiment [2] it was 112%; in experiment [3], 95%; in [4] it was 99.7%; in experiment [5], 107%; in experiment [6], 94.3%. Moreover, the growth in [7] is 100%; in [8], 95.7%; in [9], 113%.

As to `O=C(/C=C/c1cccc(O)c1)c1ccccc1O`, the growth in experiment [1] is 92.9%; in experiment [2] it was 87.7%; in [3], 72%; in experiment [4], 90.1%; in [5], 77%; in experiment [6], 83.8%. For the same compound, the values for the growth in experiment [7], in experiment [8] and in experiment [9] were 92.3%, 87.4% and 98.2%, respectively.

With `C#CCn1c(C)cc(C)c(C#N)c1=O`, the growth in experiment [1] was 105%; in [2], 120%; in experiment [3], 103%; in experiment [4] it was 95.4%; in [5], 100%; in experiment [6], 104%. Moreover, the growth in experiment [7] was 104%; in experiment [8], 99%; in [9], 109%.

In the case of `CC(=O)O[C@H]1CC[C@]2(C)[C@H]3CC=C4[C@@H]5[C@H](C)[C@@H](C)CC[C@]5(C(=O)NCCNCCNCCN)CC[C@@]4(C)[C@]3(C)CC[C@H]2C1(C)C`, the growth in experiment [1] was 63.3%; in experiment [2], 42.5%; in [3] it was 70.8%; in experiment [4], 82.6%; in experiment [5], 70.1%; in experiment [6] it was 57.7%. For the same compound, the growth was 96.3% in [7], 91.7% in experiment [8] and 90.1% in experiment [9].

`Cc1csc(Nc2nc(-c3cccc(Br)c3)nc(C(Cl)(Cl)Cl)n2)n1`: the growth is 59.3% in experiment [1]; 18.9% in experiment [2]; 52.5% in experiment [3]; 39.8% in experiment [4]; 35.8% in experiment [5]; 48.9% in [6]. Moreover, the growth in experiment [7] is 91.1%; in [8], 60.5%; in experiment [9], 47%.

`Cc1c(C)c2c(c(C)c1NC(=O)CCCCCCC(=O)O)CCC(C)(CCCC(C)CCCC(C)CCCC(C)C)O2` (stereo unspecified): the growth in experiment [1] was 55%; in experiment [2], 39.8%; in experiment [3], 93.9%; in experiment [4], 101%; in experiment [5], 68.9%; in experiment [6], 69.7%. Besides, the growth was 81% in experiment [7], 89.1% in [8] and 96.1% in experiment [9].

Take `c1ccc2c(-c3nc(-c4c[nH]c5ncccc45)cs3)c[nH]c2c1`: the growth was 84.9% in experiment [1]; 79.2% in [2]; 88.4% in experiment [3]; 97.8% in [4]; 104% in experiment [5]; 84.2% in experiment [6]. In addition, the growth in [7] is 106%; in experiment [8], 96.9%; in experiment [9], 112%.

With `CC1(C)NCCC[C@]2(C)[C@H]3CC[C@@H]4[C@H]5[C@H](C(=O)/C=C/c6ccccn6)CC[C@]5(CO)CC[C@@]4(C)[C@]3(C)CC[C@@H]12`, the growth in [1] was -4.7% (active); in experiment [2], -13.5% (active); in experiment [3] it was 105%; in experiment [4], 77.6%; in experiment [5] it was -21.6% (active); in experiment [6], 22.2%. For the same compound, the growth in experiment [7] was 56.3%; in [8], 72.8%; in experiment [9] it was 88.3%.

As to `O=C(NC1=CC(=O)c2ccccc2C1=O)c1ccccc1`, the growth in [1] was 29.1%; in experiment [2], 71.2%; in [3], 34%; in experiment [4], 36.3%; in experiment [5], 21.1%; in experiment [6], 16.6%. In addition, the growth in [7] was 0.587% (active); in experiment [8], 15%; in experiment [9], 52.3%.
